“And” between values parts separate entries of the source, which are not always exact repeats. Equal values may be shown once. Records with an inconclusive call do not appear. A call without a number means that no potency is given here. The source made the active and inactive calls. Unless noted, calls follow the shape of the dose curve; as a rule, active = well fitted curve in the direction sought with a large enough effect; inconclusive = small, poorly fitted or top-dose-only effect, or another doubt; inactive = no such curve, though single readings can be large; an effect the other way counts as inactive or inconclusive.
How the values were obtained:
[1] = Cell Viability - N2a (AID 540); details: N2a mouse neuroblastoma cell viability; activity change, negative = cytotoxicity: at 92.2 µM (top of the series); also: nearly all actives have a fitted effect of over 45% in size
Procedure, shortened: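 CellTiter-Glo ATP luminescence, read 20 min after reagent at room temperature, reported viability following 40 h compound treatment at 37 °C. N2a mouse neuroblastoma cells seeded 1500/well; Hill equation gave AC50.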

[2] = Cellular Toxicity (caspase-3) Jurkat (AID 655); details: Jurkat caspase-3 activation, luminescence, DMSO = 0%, tamoxifen = 100%; at 92.2 µM (top of the series);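 also: cells exposed to compound for 16 h at 37 °C before reading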
Procedure, shortened: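 qHTS in human Jurkat T-cell leukemia line: 16 hr compound treatment at 37 °C, caspase-3/7 activity measured by Caspase-Glo luminescence. AC50 derived from Hill equation.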

[3] = Cellular Toxicity (caspase-3) SHSY5Y (AID 657)
Procedure, shortened: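 Readout: caspase-cleaved peptide-aminoluciferin substrate driving luciferase light in SH-SY5Y neuroblastoma cells after 16 h treatment. Response normalized to DMSO and 10 uM staurosporine controls.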

[4] = Cellular Toxicity (caspase-3) H-4-II-E (AID 663); details: Potency: caspase-3 activation;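 also: cells exposed to compound for 16 hr before readout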
Procedure, shortened: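 Caspase 3/7 activation measured by luminescent aminoluciferin substrate cleavage after 16 hr compound treatment of H-4-II-E cells in complete medium. Increase normalized between DMSO (basal) and 100 uM tamoxifen (100%); Hill-equation AC50 from concentration-response.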

[5] = Cell Viability - LYMP2-001 (AID 921); also: nearly all actives have a fitted effect of over 70% in size
Procedure, shortened: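 A lymphoblastoid cell line of human origin was treated with library compounds across a concentration series for 24 hours, and viable cell number was estimated from ATP-driven luciferase light output. Hill modeling gave AC50.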

[6] = MultiTox-Fluor Cytotoxicity Assay - LYMP1-001 - Dead Cells (AID 946)
Procedure, shortened: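 AC50 from Hill fit of concentration-response; data normalized to DMSO (basal) and 15 uM tetraoctylammonium bromide (100%). LYMP1-001 lymphoblastoid cells, 2500/well, 16 hr compound at 37 C; dead-cell protease fluorescence, Ex/Em 485/520.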

[7] = MultiTox-Fluor Cytotoxicity Assay - LYMP1-001 - Live Cells (AID 947)
[8] = MultiTox-Fluor Cytotoxicity Assay - LYMP1-002 - Live Cells (AID 955)
Procedure, shortened: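 After 16 h compound exposure at 37 C, live LYMP1-002 lymphoblastoid cells (2500/well) were quantified by cleavage of cell-permeant GF-AFC substrate, read at 405/510 nm after 60 min. Concentration-response fitted with Hill equation for AC50.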

[9] = MultiTox-Fluor Cytotoxicity Assay - LYMP1-003 - Dead Cells (AID 961); also: nearly all actives have a fitted effect of over 70% in size
Procedure, shortened: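 Human lymphoblastoid LYMP1-003 cells (2500/well) were treated with compounds for 16 hr at 37 C in complete medium. Dead-cell protease release was read by bis-AAF-R110 fluorescence (Ex/Em 485/520). AC50 came from Hill fits, normalized to DMSO and 15 uM tetraoctylammonium bromide.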

[10] = Cell Viability - LYMP1-003 - Assay at 24 hr (AID 963)
Procedure, shortened: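 Concentration-response qHTS: ATP loss measured by CellTiter-Glo luminescence after 24 h compound exposure at 37 C. Cells were LYMP1-003 human lymphoblastoid, 2500 per well. AC50 derived via standard Hill equation modeling.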

[11] = Cell Viability - LYMP2-005 (AID 967)
Procedure, shortened: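 Luciferase-based ATP quantitation served as the viability measure in human lymphoblastoid LYMP2-005 cells exposed to test compounds for 24 h at 37 C in complete culture medium. Potency (AC50) was obtained by fitting concentration-response curves with the Hill equation.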

[12] = Cell Viability - LYMP2-015 (AID 971); also: nearly all actives have a fitted effect of over 55% in size
Procedure, shortened: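 Cytotoxicity readout: decrease in intracellular ATP (CellTiter-Glo luminescence) in 2500 LYMP2-015 lymphoblastoid cells/well after 24 h compound exposure at 37 C. Concentration-response data fitted with the standard Hill equation to give AC50.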

[13] = Cell Viability - LYMP2-002 (AID 977)
Procedure, shortened: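 Human lymphoblastoid cells (2500/well) in complete medium were preincubated 5 hr at 37 C, then exposed to compounds for 24 hr at 37 C. Intracellular ATP was read by CellTiter-Glo luminescence; AC50 came from Hill-equation concentration-response fits.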

[14] = Cell Viability - LYMP2-016 (AID 984); also: nearly all actives have a fitted effect of over 55% in size
Procedure, shortened: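 Concentration-dependent ATP depletion measured in LYMP2-016 lymphoblastoid cells, 24 h, 37 C; luciferase-based luminescent detection; Hill-equation AC50.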

[15] = qHTS assay for small molecule antagonists of retinoid X receptor alpha signaling (AID 588546); details: HEK293T RXRa-UAS-bla, beta-lactamase ratio, antagonist mode; measured here: W530 green channel, cytotoxicity proxy;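 also: cells stimulated with 9-cis-retinoic acid as agonist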
Procedure, shortened: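 Beta-lactamase reporter inhibition, read as CCF4 fluorescence ratio (ex 405, em 460/530 nm) after 2 h at RT. HEK293T UAS-bla cells, 2500/well, were stimulated with 9-cis-RA at 500 or 100 nM final alongside test compound for 18 h at 37 C.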

[16] = molecular target: Tumor necrosis factor (Homo sapiens) (UniProt P01375); assay: qHTS assay to identify small molecules that stimulate Tumor Necrosis Factor-alpha (TNF-alpha) secretion (AID 651757; active = well fitted curve in the direction sought with a large enough effect in the signal ratio; the % refers to the signal ratio)
Tumor necrosis factor (Homo sapiens), sequence (P01375 whole entry, looked up): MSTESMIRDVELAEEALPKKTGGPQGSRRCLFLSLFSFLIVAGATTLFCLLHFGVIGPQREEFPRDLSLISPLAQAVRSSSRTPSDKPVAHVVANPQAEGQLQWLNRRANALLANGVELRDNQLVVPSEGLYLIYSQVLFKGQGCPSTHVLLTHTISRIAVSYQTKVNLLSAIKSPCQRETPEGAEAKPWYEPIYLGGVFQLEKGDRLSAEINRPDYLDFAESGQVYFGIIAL
Procedure, shortened: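 Secreted TNF-alpha quantified by TR-FRET sandwich of two labeled anti-TNF-alpha antibodies, incubated 3 hr at room temperature. Preceded by 17 hr, 37 C compound treatment of THP-1 cells at 3000 cells/well.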

[17] = qHTS assay for environmental chemicals that activate the Aryl hydrocarbon Receptor (AhR) signaling pathway (AID 651777); details: 1A2-DRE human hepatoma cells, luciferase, 24 h; activation: stronger effect = higher value; also: nearly all actives have a fitted effect of over 15% in size
Procedure, shortened: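 Human hepatoma 1A2-DRE cells stably carrying a DRE/CYP1A2 promoter–luciferase reporter, 1,200 cells/well, exposed to compound 24 hr at 37 C. Luciferase read by One-Glo luminescence after 30 min at room temperature; increased signal marks AhR activation.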

[18] = qHTS assay for small molecule antagonists of the retinoid-related orphan receptor gamma (ROR-gamma) signaling pathway - cell viability counter screen (AID 720652; active = well fitted curve in the direction sought with a large enough effect in the repeat runs; an effect the other way counts as inactive or inconclusive;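 also: CHO reporter cells with doxycycline-induced ROR-gamma expression; compound exposure lasted 16 hr before ATP read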)
Procedure, shortened: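 Cytotoxicity counter screen: intracellular ATP (CellTiter-Glo luminescence) measured in the doxycycline-induced CHO RORE-luciferase reporter line after 16 hr compound exposure at 37 C, 5% CO2.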

[19] = qHTS assay for cell viability of HEK293 cells (AID 743288); details: ATP luminescence (CellTiter-Glo), 18 h; max response: stronger effect = lower value; also: nearly all actives have a fitted effect of over 50% in size
Procedure, shortened: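 HEK293, 18 h, 37 C, ATP luminescence. Cells at 2,000/well were allowed at least 5 h to settle before dosing; CellTiter-Glo developed 30 min at RT.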

[20] = qHTS assay for cell viability of the p53RE-bla HCT-116 cell line (AID 743292); also: nearly all actives have a fitted effect of over 55% in size
Procedure, shortened: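 CellSensor p53RE-bla HCT-116 cells (4,000/well) pre-incubated 5 h at 37 C, then exposed to compounds in DMSO for 16 h at 37 C. Viability read as ATP content by CellTiter-Glo luminescence after 30 min at room temperature.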

Row | SMILES | activity change, negative = cytotoxicity [1] | caspase-3 activation [2] | outcome [3] | Potency [4] | Potency [5] | Potency [6] | Potency [7] | Potency [8] | Potency [9] | Potency [10] | Potency [11] | Potency [12] | Potency [13] | Potency [14] | max response [15] | outcome [16] | activation [17] | Potency [18] | max response [19] | Potency [20]
1 | CC1(C)CC(N=C=O)CC(C)(CN=C=O)C1 (stereo not drawn) | 6.51% (inactive) | 0.941% (inactive) | inactive | inactive | inactive | inactive | inactive | inactive | inactive | inactive | inactive | inactive | inactive | inactive | -0.108% and -15.8% | inactive | 2.53% (inactive) and -0.0427% (inactive) | inactive | -4.37% (inactive) and 1.94% (inactive) | inactive
2 | Cc1ccc([N+](=O)[O-])cc1N | -2.12% (inactive) | -0.45% (inactive) | inactive | inactive | inactive | inactive | inactive | inactive | inactive | inactive | inactive | inactive | inactive | inactive | -2.85% and -10.6% | inactive | 6.03% (inactive) and 2.09% (inactive) | inactive | -2.6% (inactive) and -12% (inactive) | inactive
3 | Clc1cc(Cl)c(Cl)c(Cl)c1Cl | -10.3% (inactive) | 1.31% (inactive) | inactive | inactive | inactive | inactive | inactive | inactive | inactive | inactive | inactive | inactive | inactive | inactive | -5.69% and -1.37% | inactive | 0.277% (inactive) and 2.12% (inactive) | inactive | -16.4% (inactive) and -15.3% (inactive) | inactive
4 | CCCCC(CC)CN (stereo not drawn) | -20.4% (inactive) and 2.62% (inactive) | -1.36% (inactive) and 1.48% (inactive) | inactive | inactive | inactive | inactive | inactive | inactive | inactive | inactive | inactive | inactive | inactive | inactive | -4.73% and -4.29% | inactive | 0.546% (inactive) and 3.21% (inactive) | inactive | 2.8% (inactive) and -10% (inactive) | inactive
5 | OCCNCCO | 6.19% (inactive) | 2.36% (inactive) | inactive | inactive | inactive | inactive | inactive | inactive | inactive | inactive | inactive | inactive | inactive | inactive | -14.5% and -2.92% | inactive | 1.33% (inactive) and -0.956% (inactive) | inactive | 2.85% (inactive) and -11.3% (inactive) | inactive
6 | c1ccc2c(c1)[nH]c1ccccc12 | -16.4% (inactive) | 0.344% (inactive) | inactive | inactive | inactive | inactive | inactive | inactive | inactive | inactive | inactive | inactive | inactive | inactive | -0.129% and 3.48% | inactive | 0.0505% (inactive) and 2.39% (inactive) | inactive | -7.42% (inactive) and -16.3% (inactive) | inactive
7 | CCO[Si](CCCN)(OCC)OCC | -19% (inactive) | 1.79% (inactive) | inactive | inactive | inactive | inactive | inactive | inactive | inactive | inactive | inactive | inactive | inactive | inactive | -0.81% and -5.53% | inactive | – | inactive | -4.38% (inactive) and -9.06% (inactive) | inactive
8 | C1OCOCO1 | -19.8% (inactive) | 2.97% (inactive) | inactive | inactive | inactive | inactive | inactive | inactive | inactive | inactive | inactive | inactive | inactive | inactive | -18.1% | inactive | -0.144% (inactive) | inactive | -3.72% (inactive) | inactive
9 | c1ccc2c(c1)c1cccc3ccc4cccc2c4c31 | 3.28% (inactive) | 0.0871% (inactive) | inactive | inactive | inactive | inactive | inactive | inactive | inactive | inactive | inactive | inactive | inactive | inactive | -0.47% and 10% | – | 0.979% (inactive) and 4.09% (inactive) | inactive | 0.963% (inactive) and -16.2% (inactive) | inactive
